Measured values reported in PubChem BioAssay (NCATS).
Inconclusive results are not listed. A call without a number means that no potency is given here. Calls of active or inactive are those of the source. Calls follow the shape of the dose curve; as a rule, active = well fitted cell-killing curve with a large enough effect; inconclusive = small, poorly fitted or top-dose-only effect, or effect the other way; inactive = flat fitted curve, though single readings scatter. *1 amine or outer side, *2 acyl side, *3 side chain or, on linkers, in order; H or OH if unused. Where a SMILES comes first, the peptide text is derived from it. [ ]: non-standard residue; d: D form. X13 = O=C(C(CC(O)CO)O[*:1])[*:2]; NMeV = CN[CH](C(=O)O)C(C)C; NMeA = CN[CH](C)C(=O)O; βAla = NCCC(=O)O

These molecules were tested on Es-2 (assay: Primary qHTS to identify gynecologic anti-cancer compounds using libraries of approved drugs and bioactive compounds (AID 1345084; also: nearly all actives have a fitted effect of over 55% in size)). Settings: Gynecologic cancer cell panel viability, ATPlite luminescence, 48 h; series mostly up to 57.5 µM.
Outline: (§1)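 Measured: luminescence after ATPlite addition (15 min, RT). Exposure: 48 h, 37 C, 5% CO2.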

SMILES | Potency
CCC(C)C1NC(=O)C2CCCN2C(=O)C(CC(O)CO)OC(=O)CCNC(=O)C(C)N(C)C(=O)C(C(C)C)N(C)C1=O (stereo not drawn) (cyclo([X13]PI[NMeV][NMeA][βAla]); configuration not given here) | inactive
CC(O)C(=O)/C=C/C=C/C(=O)OC1C=C2COC(=O)C2(O)C2(C)CCCC(C)(C)C12 (stereo not drawn) | inactive
CC(C)C(O)(CO)CCO[C@@H]1O[C@H](CO[C@H]2OC[C@](O)(CO)[C@H]2O)[C@@H](O)[C@H](O)[C@H]1O (stereo partly drawn) | inactive
Nc1ncnc2c1ncn2[C@H]1O[C@@H](C(=O)N2CCN(CC(=O)Nc3cccc4c3CNC4=O)CC2)[C@H](O)[C@@H]1O | inactive

Each molecule was assayed on HeLa in the same assay as above. Settings: Gynecologic cancer cell panel viability, ATPlite luminescence, 48 h; series mostly up to 57.5 µM.
Outline: as §1

SMILES | Potency | activity change, negative = cytotoxicity
COC(=O)C1=CO[C@@H](O[C@@H]2O[C@H](CO[C@@H]3O[C@H](CO)[C@@H](O)[C@H](O)[C@H]3O)[C@@H](O)[C@H](O)[C@H]2O)[C@@H]2C(CO)=CC[C@H]12 | inactive | –
CSCC1OC(n2cnc3c(=O)[nH]cnc32)C(O)C1O (stereo not drawn) | inactive | –
COc1cc(C)c(C(=O)OC2C(C)OC(OC3CCC(C)C4C3C=C(C)C3/C(C)=C\CC/C(C)=C/C5(C)C=C(C(=O)O)C(C)CC56OC(=O)/C(=C(\O)C34C)C6=O)C(O)C2O)c(OC)c1 (stereo not drawn) | – | -3.64% [at 11.6 µM] (inactive)
OC[C@H]1O[C@@H](OCc2ccccc2)[C@H](O[C@@H]2OC[C@@H](O)[C@H](O)[C@H]2O)[C@@H](O)[C@@H]1O | inactive | –
Nc1ccc(-n2nc(C(F)(F)F)cc2C(F)(F)F)cc1 | inactive | –
Oc1ccc(CC2NCCc3cc(O)c(O)cc32)cc1 (stereo not drawn) | inactive | –
NCCCCN(Cc1nc2ccccc2[nH]1)[C@H]1CCCc2cccnc21 | inactive | –
C/C(=C\C1CCC(C)C2CCC3(C)OC123)C(=O)O (stereo not drawn) | inactive | –
CC1=C2C3OC(=O)C(C)C3(O)CCC2(C)CCC1 (stereo not drawn) | inactive | –
O=C(N[C@H](Cc1ccccc1)C(=O)O)c1sc2cc(F)ccc2c1Cl | inactive | –
CC(=O)c1ccc(O[C@@H]2O[C@H](CO[C@@H]3OC[C@@H](O)[C@H](O)[C@H]3O)[C@@H](O)[C@H](O)[C@H]2O)cc1 | inactive | –
C=C1C[C@H](O)[C@@H](O)[C@@]2(C)C1[C@@H](O)[C@H]1OC(=O)C3[C@@H](C)[C@@H](O)[C@H](O)C2[C@]31C (stereo partly drawn) | inactive | –
CCCC/C=C\CCCCCc1cc(=O)c2ccccc2n1C | inactive | –
Cn1cc(Nc2cnccc2C(=O)O)c2cccnc21 | inactive | –
C[C@H]1[C@H](C)C[C@@H](C(=O)O)C2CC[C@]3(C)C(=CC[C@@H]4[C@@]5(C)CC[C@H](O)C(C)(C)[C@@H]5CC[C@]43C)[C@@H]21 (stereo partly drawn) | inactive | –
C=CC(C)(O)CC/C=C(\C)C(=O)O[C@@H]1[C@@H](O)[C@H](OC(C)(C=C)CC/C=C(\C)C(=O)O)O[C@H](CO)[C@H]1OC(=O)/C(C)=C/CCC(C)(O)C=C (stereo partly drawn) | inactive | –
CC1(C)CC[C@]2(C(=O)O[C@@H]3O[C@H](CO)[C@@H](O)[C@H](O)[C@H]3O)CC[C@]3(C)C(=CCC4[C@@]5(C)CC[C@H](O[C@@H]6O[C@H](C(=O)O)[C@@H](O)[C@H](O)[C@H]6OC6OC(CO)C(O)C(O)C6O)C(C)(C)C5CC[C@]43C)[C@@H]2C1 (stereo partly drawn) | – | 8.29% [at 11.6 µM] (inactive)
COc1cccc(C)c1C(=O)O[C@@H]1C[C@H](O[C@H]2[C@H](O)C[C@H](O[C@@H]3CCC[C@H]4[C@H]3C=C[C@@H]3CCCC/C=C/[C@H]5C=C(C(=O)O)[C@@H](C)C[C@@]56OC(=O)C(=C6O)OC(=O)[C@@]34C)O[C@@H]2C)O[C@H](C)[C@H]1O | – | 1.33% [at 11.6 µM] (inactive)
CC(C)CC(=O)OC[C@@]1(O)C[C@@]23CC[C@H]4[C@@](C)(CCC[C@@]4(C)C(=O)O)[C@@H]2CC[C@@H]1C3 | inactive | –
C=C[C@H]1[C@H](O[C@@H]2O[C@H](CO)[C@@H](O)[C@H](O)[C@H]2O)OC=C(C(=O)OC)[C@H]1CC=O | inactive | –

SMILES | Potency | activity change, negative = cytotoxicity
C=C1C(=O)OC2CC(COC(=O)C(C)C)=C(C(C)CCCOC(C)=O)[C@@H](OC(C)=O)C12 (stereo partly drawn) | inactive | –
CC1=C2C(=O)C=C(CO[C@@H]3O[C@H](CO)[C@@H](O)[C@H](O)[C@H]3O)[C@@H]2[C@H]2OC(=O)[C@H](C)[C@@H]2[C@@H](O)C1 | inactive | –
C=C1C(=O)O[C@@H]2CC(C)=C([C@@H](C)CCCOC(C)=O)[C@@H](O)[C@H]12 | inactive | –
CC1=COC(OC2OC(CO)C(O)C(O)C2O)C2C(CO)CC(OC(=O)/C=C/c3ccc(O)cc3)C12 (stereo not drawn) | inactive | –
COc1cccc(OC)c1-c1ccc(C[C@H](NC(=O)c2c(Cl)cccc2Cl)C(=O)O)cc1 | inactive | –
C/C=C/C(=O)OC1/C=C/C(O)C(OC(C)=O)CCC(=O)OC1C (stereo not drawn) | inactive | –
CC1(C)[C@H]2C[C@H](C/C=C\CCCC(=O)O)[C@@H](NC(=O)c3csc4ccc(O)cc34)[C@@H]1C2 | inactive | –
CC(=O)/C=C/C1C(C)CC(O[C@@H]2O[C@H](CO)[C@@H](O)[C@H](O)[C@H]2O)CC1(C)C (stereo partly drawn) | inactive | –
COC(=O)c1ccccc1O[C@@H]1O[C@H](CO[C@@H]2OC[C@@H](O)[C@H](O)[C@H]2O)[C@@H](O)[C@H](O)[C@H]1O | inactive | –
NC(Cc1c[nH]c2ccc(O)cc12)C(=O)O (stereo not drawn) | inactive | –
CCN=C1N[C@@H]2[C@@H](O)[C@H](O)[C@@H](CO)O[C@@H]2S1 | inactive | –
O=C(NC1CCN(CC(F)(F)F)CC1)c1ccc(-c2cccc(F)c2)nc1 | inactive | –
COc1cc(/C=C/C(=O)O[C@H]2[C@@H]3C=CO[C@@H](O[C@@H]4O[C@H](CO)[C@@H](O)[C@H](O)[C@H]4O)[C@@H]3[C@@]3(CO)O[C@@H]23)ccc1O | inactive | –
C[C@@H]1[C@H](O)[C@@H]2OC(=O)C3=C2[C@H](CCC3)[C@@]12C[C@@H](c1ccoc1)OC2=O | inactive | –
CC1OC(OC2CCC3(C)C(CCC4(C)C3C=CC35OCC6(CCC(C)(C)CC63)CCC45C)C2(C)CO)C(OC2OC(CO)C(O)C(O)C2O)C(O)C1OC1OC(CO)C(O)C(O)C1O (stereo not drawn) | – | 5.87% [at 11.6 µM] (inactive)
CCC(C)C1NC(=O)C2CCCN2C(=O)C(CC(O)CO)OC(=O)CCNC(=O)C(C)N(C)C(=O)C(C(C)C)N(C)C1=O (stereo not drawn) (cyclo([X13]PI[NMeV][NMeA][βAla]); configuration not given here) | inactive | –
CC(O)C(=O)/C=C/C=C/C(=O)OC1C=C2COC(=O)C2(O)C2(C)CCCC(C)(C)C12 (stereo not drawn) | inactive | –
CC(C)C(O)(CO)CCO[C@@H]1O[C@H](CO[C@H]2OC[C@](O)(CO)[C@H]2O)[C@@H](O)[C@H](O)[C@H]1O (stereo partly drawn) | inactive | –
Nc1ncnc2c1ncn2[C@H]1O[C@@H](C(=O)N2CCN(CC(=O)Nc3cccc4c3CNC4=O)CC2)[C@H](O)[C@@H]1O | inactive | –
